Screening results as filed in PubChem.
D2 PAM-1 – HTS Assay for Positive Allosteric Modulators of the Human D2 Dopamine Receptor: Primary Screen for Potentiators; AID 485347, 2010; HEK293 T-REx D2, calcium flux, EC20 dopamine potentiation; potentiation, % at 10 µM; D(2) dopamine receptor (Homo sapiens), P14416; actives 0.34% (n = 340,000);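 active = potentiation over 3 SD above the plate norm, cut at about 30% in these data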; note: 0% is about no effect
Target sequence (P14416 whole entry, looked up): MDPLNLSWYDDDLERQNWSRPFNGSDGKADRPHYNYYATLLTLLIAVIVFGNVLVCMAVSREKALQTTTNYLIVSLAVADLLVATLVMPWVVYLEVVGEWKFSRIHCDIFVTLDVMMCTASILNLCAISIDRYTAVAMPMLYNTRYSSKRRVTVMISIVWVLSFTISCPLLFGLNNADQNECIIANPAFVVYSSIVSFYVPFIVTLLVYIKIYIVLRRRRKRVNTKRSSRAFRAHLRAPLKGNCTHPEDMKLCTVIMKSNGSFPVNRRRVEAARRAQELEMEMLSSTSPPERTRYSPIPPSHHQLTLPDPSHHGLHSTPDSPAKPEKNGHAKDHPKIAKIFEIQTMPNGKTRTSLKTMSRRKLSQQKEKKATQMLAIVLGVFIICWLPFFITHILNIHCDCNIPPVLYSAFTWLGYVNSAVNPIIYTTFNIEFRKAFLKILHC
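Primary screen. Calcium kinetics in induced HEK293 T-REx D2 cells: compound pre-addition 180 s, EC20 dopamine, 180 s more.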
D2 antag – HTS Assay for Allosteric Antagonists of the Human D2 Dopamine Receptor: Primary Screen for Antagonists | D(2) dopamine receptor (Homo sapiens), P14416 | HEK293 TREx D2 cells, calcium flux, dopamine EC80 | inhibition, % at 10 µM | actives 2% (n = 340,000); in the data active = inhibition above about 30%; inactive = below that, where a call was filed; note: 0% is about no effect
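Calcium flux kinetic readout in an inducible HEK293 TREx D2 line plated overnight at 30 C. After 180 s compound exposure, an EC80 dopamine challenge follows with another 180 s kinetic read to detect antagonism.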
D2 ag-1 – Beta-Arrestin HTS for Positive Allosteric Modulators of the Human D2 Dopamine Receptor: Agonists; D(2) dopamine receptor (Homo sapiens), P14416; DiscoveRx PathHunter D2 beta-arrestin, luminescence, 90 min; 100% = 57 uM dopamine signal; activation, % (concentration not given with the values); actives 0.084% (n = 360,000); AID 624465, 2012; in the data active = activation above about 40%; inconclusive = between about 15% and that limit
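DiscoveRx PathHunter D2 beta-arrestin cells (2,100/well) attached overnight, then compound-stimulated 90 min at 37 C in HBSS/10 mM HEPES/0.1% Tween-20 buffer; beta-galactosidase complementation read by luminescence after 1 h at ambient temperature. Dopamine 57 uM final (EC100) as control.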
D2 PAM-2 – Beta-Arrestin HTS for Positive Allosteric Modulators of the Human D2 Dopamine Receptor: Potentiators; actives 0.23% (n = 360,000); AID 624464, 2012; D(2) dopamine receptor (Homo sapiens), P14416; potentiation, % (concentration not given with the values); DiscoveRx D2 beta-arrestin cells, luminescence, 90 min; 100% = 57 uM dopamine signal; in the data active = potentiation above about 50%; inconclusive = mostly about 30% to 49%
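PathHunter D2 cells, attached overnight at 37 deg C, received compound in DMSO plus dopamine at EC20 (50 nM final) for 90 min at 37 deg C. Beta-arrestin recruitment was read as luminescence after 1 h with detection reagent at ambient temperature.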
D2 ag-2 – HTS Assay for Allosteric Agonists of the Human D2 Dopamine Receptor: Primary Screen for Agonists | D(2) dopamine receptor (Homo sapiens), P14416 | HEK293 T-REx D2 cells, calcium flux agonist mode | activation, % at 2 µM | actives 0.53% (n = 340,000) | AID 485358, 2010;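 active = activation over 3 SD above normal in the single-dose calcium agonist read, cut at about 30% in these data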; note: 0% is about no effect
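In this primary screen, compounds producing a positive calcium signal within 180 s of addition to tetracycline-induced, force-coupled HEK293 Trex D2 cells are flagged; cells are dye-loaded with a no-wash calcium kit beforehand.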
Active calls of the source: *; ? = inconclusive; . = not tested or not shown. A selection: hits, their analogues and other compounds. The true share with any hit is near 2.4%.

SMILES	D2 PAM-1	D2 antag	D2 ag-1	D2 PAM-2	D2 ag-2
CC(=O)c1c(C)[nH]c(C(=O)Nc2nc(C)cs2)c1C	-1	33*	-10	-4	2
O=S(=O)(c1ccc(Cl)cc1)N1CCCC(c2nc(-c3ccc(F)cc3)no2)C1 (configuration not stated)	-3	51*	0	-1	0
CCCSc1ncc(Cl)c(C(=O)Nc2ccc(S(=O)(=O)N3CCCCC3C)cc2)n1 (configuration not stated)	-4	.	.	.	.
CCCCCn1c(NCc2ccc(OC)cc2)nc2ccccc21	0	.	.	.	0
Cc1nn(Cc2ccccc2)c(C)c1NC(=O)c1noc2c1CCc1ccccc1-2	31*	-4	0	-4	0
CCc1ccc(S(=O)(=O)Nc2ccc3c(c2)n(C)c(=O)c(=O)n3C)cc1	-11	.	.	.	0
C=CCn1c(C)cc(C(=O)CSc2nnc(-c3cccc(S(=O)(=O)N(CC)CC)c3)o2)c1C	39*	-20	-3	-12	0
O/C(=C\c1nc2ccccc2[nH]1)c1cccs1	-5	10	-7	-2	0
C/C(=N\Nc1ccc(Cl)c(C(=O)O)c1)c1ccc(Br)s1	1	47*	2	-4	-2
CSc1ccc(OC2CCN(Cc3ccccc3)CC2)cc1	-16	31*	-4	-31	0
COc1cc(OC)c(Nc2cc(C)nc3ncnn23)cc1Cl	0	.	.	.	1
Fc1ccc(CNc2nc3c(-c4ccc(F)cc4)nnn3c3ccccc23)cc1	3	.	.	.	0
CC(Sc1nc2ccccc2c(=O)n1CCc1ccc(S(N)(=O)=O)cc1)C(=O)NC(N)=O (configuration not stated)	40*	3	9	1	-2
CC(C)c1cccc(C(C)C)c1OC(=O)[C@H]1OC(C(C)(C)C)=C[C@@H]1c1ccccc1	-2	5	-2	-9	0
O=C(CCN1CCN(c2ccccc2)CC1)c1ccc(Cl)cc1	-34	17	4	-14	33*
S=C(Nc1ccccc1Cl)NC1CCN(Cc2ccccc2)CC1	-24	85*	1	-38	0
Cc1nc(SCC(=O)NCc2ccco2)c2c3c(sc2n1)CCCC3	1	36*	-3	-5	1
Cc1onc(-c2ccccc2Cl)c1C(=O)O/N=C(\N)c1ccccc1	-1	5	43*	?	-2
Oc1sc(C=Nc2ccc(F)cc2)c2ccccc12	6	-9	-1	?	-1
Cc1ccc(NC(=O)N(Cc2c[nH]c3ccccc23)C2CCCCCC2)cc1C	-5	.	.	.	0
O=C(NCCCN1CCCCC1)c1ccc(CS(=O)c2ccc(F)cc2)o1 (configuration not stated)	-4	32*	-2	-4	1
O=C(Nc1ccccc1Cl)c1cc[n+](Cc2ccc([N+](=O)[O-])cc2)cc1	5	-9	-2	-12	0
CC[n+]1c(/C=C/N(C)c2ccccc2)oc2ccc(Cl)cc21	12	-10	?	59*	-2
CN1CCN(CC(C)(C)NS(=O)(=O)c2ccc(Cl)cc2)CC1	-14	-6	-2	-20	-1
C=CCOc1ccc(/C=C/C(=O)OCC(=O)NC2CCCCCCC2)cc1	-16	43*	-3	-6	1
CCn1c(COc2cccc3ccccc23)nnc1SCC(N)=O	37*	-15	-3	-6	1
